Source: the supplement of paper PMC7411054
Counter-ions that a name gives are not always drawn.

Columns and labels:
Test in all cases: phenotypically active (imaging signature differs from DMSO and reproducible) at any of 0.3-9 uM (binary (1 = active, 0 = inactive)); higher = active
Conditions in all cases: treatment time: 24 h
A549-ACTB-RAB5A = test system: A549-ACTB-RAB5A
Procedure, shortened: (§1)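 Phenotypic activity depended on meeting both a deviation and a reproducibility criterion. The fifteen gene-edited A549, HepG2 and WPMY1 reporter lines were treated at 0.3, 1, 3 or 9 µM for 24 h, four wells each, then imaged live with features normalised to solvent control wells. Deviation required ≥3 of 4 wells past the 95th percentile of control Euclidean distances, and reproducibility a median replicate Pearson correlation above the 95th percentile of non-replicates.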

A549-CANX-COX4 = test system: A549-CANX-COX4
Procedure, shortened: as §1

A549-GM130-SQSTM1 = test system: A549-GM130-SQSTM1
Procedure, shortened: as §1

A549-TP53BP1-CLTA = test system: A549-TP53BP1-CLTA
Procedure, shortened: as §1

A549-TUBA1B-RELA = test system: A549-TUBA1B-RELA
Procedure, shortened: as §1

HepG2-ACTB-RAB5A = test system: HepG2-ACTB-RAB5A
Procedure, shortened: as §1

HepG2-CANX-COX4 = test system: HepG2-CANX-COX4
Procedure, shortened: as §1

HepG2-GM130-SQSTM1 = test system: HepG2-GM130-SQSTM1
Procedure, shortened: as §1

HepG2-TP53BP1-CLTA = test system: HepG2-TP53BP1-CLTA
Procedure, shortened: as §1

HepG2-TUBA1B-RELA = test system: HepG2-TUBA1B-RELA
Procedure, shortened: as §1

WPMY1-ACTB-RAB5A = test system: WPMY1-ACTB-RAB5A
Procedure, shortened: as §1

WPMY1-CANX-COX4 = test system: WPMY1-CANX-COX4
Procedure, shortened: as §1

WPMY1-GM130-SQSTM1 = test system: WPMY1-GM130-SQSTM1
Procedure, shortened: as §1

WPMY1-TP53BP1-CLTA = test system: WPMY1-TP53BP1-CLTA
Procedure, shortened: as §1

WPMY1-TUBA1B-RELA = test system: WPMY1-TUBA1B-RELA
Procedure, shortened: as §1

Measured: phenotypically active

CCc1ccc(CCOc2ccc(CC3SC(=O)NC3=O)cc2)nc1 (stereo not given) [Pioglitazone hydrochloride]
inactive: A549-ACTB-RAB5A 0 | A549-CANX-COX4 0 | A549-GM130-SQSTM1 0 | A549-TP53BP1-CLTA 0 | A549-TUBA1B-RELA 0 | HepG2-ACTB-RAB5A 0 | HepG2-CANX-COX4 0 | HepG2-GM130-SQSTM1 0 | HepG2-TP53BP1-CLTA 0 | HepG2-TUBA1B-RELA 0 | WPMY1-ACTB-RAB5A 0 | WPMY1-CANX-COX4 0 | WPMY1-GM130-SQSTM1 0 | WPMY1-TP53BP1-CLTA 0 | WPMY1-TUBA1B-RELA 0

CCOC(=O)CCNc1cc(N2CCc3ccccc3CC2)nc(-c2cccnc2)n1
inactive: A549-ACTB-RAB5A 0 | A549-CANX-COX4 0 | A549-GM130-SQSTM1 0 | A549-TP53BP1-CLTA 0 | A549-TUBA1B-RELA 0 | HepG2-ACTB-RAB5A 0 | HepG2-CANX-COX4 0 | HepG2-GM130-SQSTM1 0 | HepG2-TP53BP1-CLTA 0 | HepG2-TUBA1B-RELA 0 | WPMY1-ACTB-RAB5A 0 | WPMY1-CANX-COX4 0 | WPMY1-GM130-SQSTM1 0 | WPMY1-TP53BP1-CLTA 0 | WPMY1-TUBA1B-RELA 0

CC(=O)[C@H]1CC[C@H]2[C@@H]3C=CC4=CC(=O)CC[C@@]4(C)[C@@H]3CC[C@]12C [dydrogesterone]
inactive: A549-ACTB-RAB5A 0 | A549-CANX-COX4 0 | A549-GM130-SQSTM1 0 | A549-TP53BP1-CLTA 0 | A549-TUBA1B-RELA 0 | HepG2-ACTB-RAB5A 0 | HepG2-CANX-COX4 0 | HepG2-GM130-SQSTM1 0 | HepG2-TP53BP1-CLTA 0 | HepG2-TUBA1B-RELA 0 | WPMY1-ACTB-RAB5A 0 | WPMY1-CANX-COX4 0 | WPMY1-GM130-SQSTM1 0 | WPMY1-TP53BP1-CLTA 0 | WPMY1-TUBA1B-RELA 0

CN(C)CCc1c[nH]c2ccc(Cn3cncn3)cc12 [rizatriptan]
inactive: A549-ACTB-RAB5A 0 | A549-CANX-COX4 0 | A549-GM130-SQSTM1 0 | A549-TP53BP1-CLTA 0 | A549-TUBA1B-RELA 0 | HepG2-ACTB-RAB5A 0 | HepG2-CANX-COX4 0 | HepG2-GM130-SQSTM1 0 | HepG2-TP53BP1-CLTA 0 | HepG2-TUBA1B-RELA 0 | WPMY1-ACTB-RAB5A 0 | WPMY1-CANX-COX4 0 | WPMY1-GM130-SQSTM1 0 | WPMY1-TP53BP1-CLTA 0 | WPMY1-TUBA1B-RELA 0

CCCCCC1CC1CC1CC1CCCCCCCC(=O)O (stereo not given)
inactive: A549-ACTB-RAB5A 0 | A549-CANX-COX4 0 | A549-GM130-SQSTM1 0 | A549-TP53BP1-CLTA 0 | A549-TUBA1B-RELA 0 | HepG2-ACTB-RAB5A 0 | HepG2-CANX-COX4 0 | HepG2-GM130-SQSTM1 0 | HepG2-TP53BP1-CLTA 0 | HepG2-TUBA1B-RELA 0 | WPMY1-ACTB-RAB5A 0 | WPMY1-CANX-COX4 0 | WPMY1-GM130-SQSTM1 0 | WPMY1-TP53BP1-CLTA 0 | WPMY1-TUBA1B-RELA 0

C[C@H]1[C@H](C)CC[C@]2(C(=O)O)CC[C@]3(C)C(=CC[C@@H]4[C@@]5(C)CC[C@H](O)C(C)(C)[C@@H]5CC[C@]43C)[C@H]12 [Ursolic acid]
inactive: A549-ACTB-RAB5A 0 | A549-CANX-COX4 0 | A549-GM130-SQSTM1 0 | A549-TP53BP1-CLTA 0 | A549-TUBA1B-RELA 0 | HepG2-ACTB-RAB5A 0 | HepG2-CANX-COX4 0 | HepG2-GM130-SQSTM1 0 | HepG2-TP53BP1-CLTA 0 | HepG2-TUBA1B-RELA 0 | WPMY1-ACTB-RAB5A 0 | WPMY1-CANX-COX4 0 | WPMY1-GM130-SQSTM1 0 | WPMY1-TP53BP1-CLTA 0 | WPMY1-TUBA1B-RELA 0

O=C(O)C(CO)c1ccccc1 (stereo not given) [Tropic acid]
inactive: A549-ACTB-RAB5A 0 | A549-CANX-COX4 0 | A549-GM130-SQSTM1 0 | A549-TP53BP1-CLTA 0 | A549-TUBA1B-RELA 0 | HepG2-ACTB-RAB5A 0 | HepG2-CANX-COX4 0 | HepG2-GM130-SQSTM1 0 | HepG2-TP53BP1-CLTA 0 | HepG2-TUBA1B-RELA 0 | WPMY1-ACTB-RAB5A 0 | WPMY1-CANX-COX4 0 | WPMY1-GM130-SQSTM1 0 | WPMY1-TP53BP1-CLTA 0 | WPMY1-TUBA1B-RELA 0

O=C(O)c1ccc(O)c2ncccc12
inactive: A549-ACTB-RAB5A 0 | A549-CANX-COX4 0 | A549-GM130-SQSTM1 0 | A549-TP53BP1-CLTA 0 | A549-TUBA1B-RELA 0 | HepG2-ACTB-RAB5A 0 | HepG2-CANX-COX4 0 | HepG2-GM130-SQSTM1 0 | HepG2-TP53BP1-CLTA 0 | HepG2-TUBA1B-RELA 0 | WPMY1-ACTB-RAB5A 0 | WPMY1-CANX-COX4 0 | WPMY1-GM130-SQSTM1 0 | WPMY1-TP53BP1-CLTA 0 | WPMY1-TUBA1B-RELA 0

Brc1c(NC2=NCCN2)ccc2nccnc12 [brimonidine]
inactive: A549-ACTB-RAB5A 0 | A549-CANX-COX4 0 | A549-GM130-SQSTM1 0 | A549-TP53BP1-CLTA 0 | A549-TUBA1B-RELA 0 | HepG2-ACTB-RAB5A 0 | HepG2-CANX-COX4 0 | HepG2-GM130-SQSTM1 0 | HepG2-TP53BP1-CLTA 0 | HepG2-TUBA1B-RELA 0 | WPMY1-ACTB-RAB5A 0 | WPMY1-CANX-COX4 0 | WPMY1-GM130-SQSTM1 0 | WPMY1-TP53BP1-CLTA 0 | WPMY1-TUBA1B-RELA 0

CCO[C@@H](Cc1ccc(OCCc2ccc(OS(C)(=O)=O)cc2)cc1)C(=O)O [Tesaglitazar]
inactive: A549-ACTB-RAB5A 0 | A549-CANX-COX4 0 | A549-GM130-SQSTM1 0 | A549-TP53BP1-CLTA 0 | A549-TUBA1B-RELA 0 | HepG2-ACTB-RAB5A 0 | HepG2-CANX-COX4 0 | HepG2-GM130-SQSTM1 0 | HepG2-TP53BP1-CLTA 0 | HepG2-TUBA1B-RELA 0 | WPMY1-ACTB-RAB5A 0 | WPMY1-CANX-COX4 0 | WPMY1-GM130-SQSTM1 0 | WPMY1-TP53BP1-CLTA 0 | WPMY1-TUBA1B-RELA 0

Clc1cccc(Nc2nnc(-c3ccccc3)c3ccccc23)c1
inactive: A549-ACTB-RAB5A 0 | A549-CANX-COX4 0 | A549-GM130-SQSTM1 0 | A549-TP53BP1-CLTA 0 | A549-TUBA1B-RELA 0 | HepG2-ACTB-RAB5A 0 | HepG2-CANX-COX4 0 | HepG2-GM130-SQSTM1 0 | HepG2-TP53BP1-CLTA 0 | HepG2-TUBA1B-RELA 0 | WPMY1-ACTB-RAB5A 0 | WPMY1-CANX-COX4 0 | WPMY1-GM130-SQSTM1 0 | WPMY1-TP53BP1-CLTA 0 | WPMY1-TUBA1B-RELA 0
